Test results reported in PubChem BioAssay AID1259240 (Keith Lab, Institute of Cancer Science, University of …, 2017).
The source made the active and inactive calls. Rule as the data show it: active = fold change mostly below about -2 (no sharp cut-off); inactive = mostly above about -1.8.

assay: modulation of TERT promoter-driven luciferase – cell-based, luciferase reporter, human, primary screen (AID 1259240); details: A2780 TERT promoter luciferase reporter, 16 h; at 20 µM, fold versus average of vehicle-only wells

Row | SMILES | outcome | fold change
1 | Cc1cc(=O)[nH]c(SCC(=O)c2c[nH]c3ccccc23)n1 | inactive | –
2 | O=C(CCN1C(=O)c2ccccc2S1(=O)=O)Nc1cc(Cl)ccc1Cl | – | 1.22 (inactive)
3 | NC(=O)C1CCN(C(=O)CCCc2nnc3n4nc(-c5ccccc5)nc4c4ccccc4n23)CC1 | – | -1 (inactive)
4 | Cc1nc2c(-c3ccc(F)cc3)c(C)nn2c(C)c1CCC(=O)NC(C)C | – | -1.28 (inactive)
5 | Cc1ccccc1N1CC(O)(c2ccccc2)[N+]2=C1SCCC2 (centres undefined) | – | -1.05 (inactive)
6 | COc1ccc(S(=O)(=O)n2nc(-c3ccc(Cl)cc3)cc2N)cc1OC | – | 1.41 (inactive)
7 | Cn1c(=O)oc2cc(S(=O)(=O)N3CCCC(C(=O)NC4CCCCCCC4)C3)ccc21 (centres undefined) | – | 1.03 (inactive)
8 | O=C(CSc1nc(-c2ccc(F)cc2)cc(C(F)(F)F)n1)NCCCn1ccnc1 | – | -1.16 (inactive)
9 | Cc1nc2cc(-c3ccc(Cl)cc3)nn2c(C)c1CCC(=O)O | – | -16.5 (active)
10 | CC(CC(=O)NCCc1c[nH]c2ccccc12)CC1=NS(=O)(=O)c2ccccc2N1 (centres undefined) | – | -1.46 (inactive)
11 | Cc1ccc(N2C(=O)c3n[nH]c(C)c3C2c2cccs2)cc1 (centres undefined) | – | 1.21 (inactive)
12 | Cc1cc(C)c(Cn2c3ccccc3c3cnn(CC(=O)NCC4CCCO4)c(=O)c32)c(C)c1 (centres undefined) | – | -1.24 (inactive)
13 | COc1ccc(-c2nc3s/c(=C\c4cc(OC)c(OC)c(OC)c4)c(=O)n3n2)cc1OC | – | 1.65 (inactive)
14 | COc1cc2nc(CN3C(=O)c4ccccc4C3=O)oc(=O)c2cc1OC | – | -2.87 (active)
15 | CC(C)c1ccc(NC(=O)Nc2ccc3snnc3c2)cc1 | – | -1.62 (inactive)
16 | Cc1cccc(NC(=O)C2CCCN(S(=O)(=O)c3cnc[nH]3)C2)n1 (centres undefined) | – | -2.48 (active)
17 | CCOc1cc(C2c3c(oc4ccc(F)cc4c3=O)C(=O)N2Cc2ccc(F)cc2)ccc1O (centres undefined) | – | -3.2 (active)
18 | O=C(Cc1ccc(NC2=NC3CS(=O)(=O)CC3S2)cc1)N1CCN(c2ncccn2)CC1 (centres undefined) | – | 1.14 (inactive)
19 | O=C(NC1CCCCCC1)C1CCC(CNc2c(NC3CCCCC3)c(=O)c2=O)CC1 (centres undefined) | – | -1.28 (inactive)
20 | O=C(c1cccc(Cl)c1)N1CCN(c2ccc3nnc(-c4ccccc4)n3n2)CC1 | – | 1 (inactive)

Row | SMILES | outcome | fold change
21 | CC(C)CCNC(=O)Cn1c(=O)oc2cc(S(=O)(=O)N3CCc4ccccc43)ccc21 | – | 1.17 (inactive)
22 | CC(C)(C)c1ccc(OCc2nc(-c3ccncc3)no2)c(Br)c1 | – | -1.23 (inactive)
23 | Cc1nc2cc(-c3ccccc3)nn2c(C)c1CCC(=O)NC(C)c1ccc2c(c1)OCCO2 (centres undefined) | – | -3.95 (active)
24 | CN1C(=O)/C(=C/c2cn(CC(N)=O)c3ccccc23)c2ccccc21 | – | 1.5 (inactive)
25 | COc1ccc2[nH]cc(S(=O)(=O)c3ccc(C)cc3)c(=O)c2c1 | – | 1.08 (inactive)
26 | O=C1C(c2sc3ccccc3c2O)=Nc2c1ccc1ccccc21 | active | –
27 | CCOc1cc(C2NC(=O)c3n[nH]c(C)c32)ccc1O (centres undefined) | – | 1.27 (inactive)
28 | Cc1cc(C)c2c(=O)n(CC(=O)NCCC3=CCCCC3)sc2n1 | – | 1.18 (inactive)
29 | CCCCNc1nc2c(c(=O)[nH]c(=O)n2C)n1CCO | – | -1.67 (inactive)
30 | c1nc(N2CCOCC2)c2sc3nc(N4CCOCC4)c4c(c3c2n1)CCCC4 | – | -1.09 (inactive)
31 | Cc1csc(NC(=O)C2CCCN(S(=O)(=O)c3c(C)[nH]c(=O)[nH]c3=O)C2)n1 (centres undefined) | – | -1.1 (inactive)
32 | O=C(Cn1c(=O)oc2cc(S(=O)(=O)NC3CCCC3)ccc21)NC1CCCCCCC1 | – | 1.01 (inactive)
33 | CCc1cc(C)cc(OCC(O)Cn2cnc3ccccc32)c1 (centres undefined) | – | -1.77 (inactive)
34 | COc1cccc(-c2cc(N)n(S(=O)(=O)c3cccc4nsnc34)n2)c1 | – | 1.15 (inactive)
35 | Cc1[nH]nc2c1C(c1cccs1)NC2=O (centres undefined) | – | -1.17 (inactive)
36 | COCCn1c(SCC(=O)Nc2nnc(C)s2)nc2c(c1=O)SC(C)C2 (centres undefined) | – | 1.17 (inactive)
37 | O=C(OCCCN=C1NS(=O)(=O)c2ccccc21)c1cccs1 | active | –
38 | Cc1ccc(-c2n[nH]c3c2C(c2cccc(O)c2)NC3=O)cc1 (centres undefined) | – | -1.62 (inactive)
39 | CCOC(=O)c1nn(-c2ccc(Cl)cc2)c(=O)c2c(NC(=O)C3CC3)scc12 | – | -1.1 (inactive)
